Most compounds without a hit are left out; they make up all but 3.6% or so of the library.
TGFb SMAD3 inh – qHTS for Inhibitors of TGF-b; HepG2 CAGA-GFP TGF-b/SMAD3 reporter, GFP fluorescence, 18 h; TGF-beta stimulated, 500 pg/mL final; Potency, µM (series often up to 46.1 µM), usual class: inhibitors; hit rate 1.2% among 410,000; also: nearly all actives have a fitted effect of over 65% in size
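HEPG2 CAGA-GFP reporter cells (1000/well, DMEM with 1% FBS) received compounds, then recombinant TGF-beta at 500 pg/mL final for 18 hours at 37 degrees C. Per-cell GFP summed per well was normalised to unstimulated and stimulated DMSO controls before curve fitting.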
Nrf2 ARE act – qHTS of Nrf2 Activators. AREc32 ARE-luciferase reporter (MCF7-derived line), luminescence, 24 h. hit rate 0.31% among 410,000. Potency, µM (top dose mostly 46.1 µM), hits mostly activators; also: nearly all actives have a fitted effect of over 65% in size
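Luciferase luminescence (Steady-Glo, 30 min at room temperature) served as the read-out of ARE activation in AREc32 cells treated with compounds for 24 hr at 37 deg C.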
A549 tox-1 – Nrf2 qHTS screen for inhibitors: counterscreen for cytotoxicity; A549 ARE-Fluc cells, CellTiter-Fluor viability, 18-24 h; hit rate 0.16% among 390,000; Potency, µM (series often up to 46 µM), actives largely listed as inhibitors
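Cytotoxicity counterscreen: CellTiter-Fluor fluorescence was measured in A549 ARE_Fluc cells after 18-24 h of compound exposure in a concentration series. The subsequent BugLite luminescent read reports ARE-luciferase activity.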
HepG2 viability – qHTS for Inhibitors of TGF-b: Cytotox Counterscreen | HepG2 CAGA-GFP viability, ATP luminescence, 18 h | hit rate 0.76% among 410,000 | Potency, µM (titrated, usually from 46.1 µM), hits mostly cytotoxic
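CellTiter-Glo luminescence gave cytotoxicity after 18 hours at 37 degrees C. The cells were HepG2 CAGA-GFP in 1% FBS DMEM, stimulated with 500 pg/mL TGF-beta after compound addition. %Activity was normalised to no-cell wells (complete cell-killing) and DMSO (no toxicity), and curves were fitted and classified.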
Nrf2 inh – Nrf2 qHTS screen for inhibitors. A549 ARE-Fluc reporter, luciferase luminescence, 18-24 h. Potency, µM (doses to about 46 µM), hits mostly inhibitors. hit rate 2.1% among 360,000. AID 504444, 2011; also: nearly all actives have a fitted effect of over 60% in size
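In this cell-based qHTS, ARE-driven firefly luciferase in A549 cells reports Nrf2 activity; the luminescent signal after BugLite lysis is the measured value, with a prior CellTiter-Fluor read for cell health.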
FLuc counter 3 – Nrf2 qHTS screen for inhibitors: Purified Fluc Biochemical Counterscreen for Hit Validation; shares compounds with Nrf2 inh; purified firefly luciferase, luminescence inhibition; Potency, µM (highest dose often 57.5 µM), actives largely listed as inhibitors; hit rate 4% among 1,400; also: nearly all actives have a fitted effect of over 65% in size
Target sequence (P08659 whole entry, looked up): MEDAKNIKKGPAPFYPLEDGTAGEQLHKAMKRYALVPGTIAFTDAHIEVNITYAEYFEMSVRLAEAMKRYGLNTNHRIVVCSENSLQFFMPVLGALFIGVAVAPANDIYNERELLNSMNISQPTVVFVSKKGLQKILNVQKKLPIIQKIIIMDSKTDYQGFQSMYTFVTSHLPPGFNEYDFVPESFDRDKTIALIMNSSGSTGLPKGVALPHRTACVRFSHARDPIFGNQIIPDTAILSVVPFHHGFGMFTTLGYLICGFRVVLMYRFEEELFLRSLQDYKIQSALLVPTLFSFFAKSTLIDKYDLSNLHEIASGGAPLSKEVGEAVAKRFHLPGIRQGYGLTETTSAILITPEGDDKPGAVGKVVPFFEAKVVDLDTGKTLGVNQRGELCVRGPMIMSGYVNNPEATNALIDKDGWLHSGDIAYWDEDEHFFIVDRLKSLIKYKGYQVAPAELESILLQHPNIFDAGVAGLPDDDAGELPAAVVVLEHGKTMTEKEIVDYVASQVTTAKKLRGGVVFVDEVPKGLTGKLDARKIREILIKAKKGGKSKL
A549 tox-2 – Nrf2 qHTS screen for inhibitors: A549 ARE-Fluc Cytotoxicity Counterscreen for Hit Validation | shares compounds with Nrf2 inh | A549 ARE-Fluc cells, cytotoxicity counterscreen | Potency, µM (series often up to 46.1 µM), usual class: inhibitors | hit rate 2% among 1,400 | AID 720523, 2013;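 also: cells exposed to compounds for 18 to 24 hours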
Nrf2 ARE inh – Nrf2 qHTS screen for inhibitors: Nrf2 A549 ARE-Fluc Confirmation Assay for Hit Validation. hit rate 74% among 1,400. Potency, µM (top dose mostly 46.1 µM), actives largely listed as inhibitors. A549 ARE-firefly luciferase reporter, luminescence. shares compounds with Nrf2 inh; also: nearly all actives have a fitted effect of over 65% in size
Large screens that a line does not name were inactive (follow-up assays come after a bar, where shown). Calls follow the shape of the dose curve; as a rule, active = well fitted curve in the direction sought with a large enough effect; inconclusive = small, poorly fitted or top-dose-only effect, or another doubt; inactive = no such curve, though single readings can be large; an effect the other way counts as inactive or inconclusive.

O=C(Nc1ccc(N2CCOCC2)cc1)c1ccc(Cl)c(S(=O)(=O)N2CCCC2)c1	TGFb SMAD3 inh inconclusive, Nrf2 inh 9.2µM | FLuc counter 3 inactive | A549 tox-2 inactive | Nrf2 ARE inh 7.3µM
O=C(CCNC(=O)C1CCN(S(=O)(=O)c2ccccc2)CC1)NCc1cccc(C(F)(F)F)c1	Nrf2 inh inconclusive
CC(=O)Nc1ccc(S(=O)(=O)NCCSCc2ccc(Cl)cc2Cl)cc1	Nrf2 inh 9.2µM | FLuc counter 3 inactive | A549 tox-2 inactive | Nrf2 ARE inh 10µM
Cc1ccc2c(c1)S/C(=C/c1ccc[n+](CCO)c1)N2C	Nrf2 inh 1.2µM | FLuc counter 3 inactive | A549 tox-2 inactive | Nrf2 ARE inh 5.8µM
Cc1ccc(S(=O)(=O)NC2CCCC2)cc1C(N)=O	none
CCC1CCCCN1C(=O)c1cc(COc2ccc3ncccc3c2)on1 (centres undefined)	A549 tox-1 inconclusive, Nrf2 inh 2.1µM | FLuc counter 3 inactive | A549 tox-2 inactive
COc1ccc(OCc2cc(C(=O)N3CCCCCC3)no2)c(Cl)c1	Nrf2 inh inconclusive
CC(C)c1nnc(N2C(=O)c3oc4ccccc4c(=O)c3C2c2cccc(O)c2)s1 (centres undefined)	TGFb SMAD3 inh inconclusive
CSc1nc2ccccc2s1	none
O=C(c1cc(COc2cccc3cnccc23)on1)N1CCCC(CCCO)C1 (centres undefined)	Nrf2 inh 3.7µM | FLuc counter 3 inactive | A549 tox-2 inactive | Nrf2 ARE inh 2.3µM
Cc1ccc(-n2nnnc2-c2cnc3ccc(Cl)cc3c2-c2ccccc2)cc1	Nrf2 inh inconclusive
CC(C)CCN1CCC(Cc2ccccc2)(NC(=O)c2ccccc2)C1=O (centres undefined)	none
O=C(CCCN1C(=O)/C(=C/c2ccccc2Cl)SC1=S)NNC(=O)c1ccc(Cl)cc1Cl	Nrf2 inh 6.5µM | FLuc counter 3 inactive | A549 tox-2 inactive | Nrf2 ARE inh 7.3µM
CC(=O)Nc1ccc(S(=O)(=O)NC2(C(F)(F)F)C(=O)Nc3c2c(=O)[nH]c(=O)n3Cc2ccco2)cc1 (centres undefined)	none
Cc1ccc(CNCC(O)(c2ccccc2)c2ccc(Cl)cc2)cc1 (centres undefined)	TGFb SMAD3 inh inconclusive, Nrf2 inh inconclusive
Cc1sc2ncnc(NC3CCN(Cc4ccccc4)CC3)c2c1C	TGFb SMAD3 inh inconclusive, A549 tox-1 inconclusive, Nrf2 inh 4.6µM | FLuc counter 3 inactive | A549 tox-2 inactive | Nrf2 ARE inh 5.8µM
O=C(Nc1ccc(CN2CCOCC2)cc1)c1ccc(Br)cc1	none
CN1CCN(C(=O)c2ccc(S(=O)(=O)N(C)c3ccccc3)cc2)CC1	none (no result: A549 tox-1, Nrf2 inh)
CCCCCCCn1c2c(c(=N)c3c1CCC3)CCCC2	TGFb SMAD3 inh inconclusive, A549 tox-1 inconclusive, Nrf2 inh 0.52µM | FLuc counter 3 inactive | A549 tox-2 inactive | Nrf2 ARE inh 1.8µM
Cc1ccc(S(=O)(=O)NCc2ccncc2)cc1C	Nrf2 inh 2.3µM | FLuc counter 3 inactive | A549 tox-2 inactive | Nrf2 ARE inh 2.1µM
CCOC(=O)C1=C(C)OC(=Cc2ccccc2)C1=O	none (no result: A549 tox-1, Nrf2 inh)
CCc1ccccc1NC(=O)Nc1ccc2snnc2c1	TGFb SMAD3 inh inconclusive
COc1cc(-c2nnc3n2N=C(c2ccccc2)CS3)cc(OC)c1OC	Nrf2 inh inconclusive
Clc1ccc(-c2noc(CSc3nnc(-c4ccncc4)n3-c3ccccc3)n2)cc1	A549 tox-1 inconclusive, Nrf2 inh 2.3µM | FLuc counter 3 inactive | A549 tox-2 inactive | Nrf2 ARE inh 13µM
CCCCCc1ccc(S(=O)(=O)NCCc2ccncc2)cc1	Nrf2 inh inconclusive
COc1ccc2c(Sc3ccccc3)c(C(=O)NCc3cccc(OC)c3OC)[nH]c2c1	Nrf2 inh 9.2µM | FLuc counter 3 inactive | A549 tox-2 inactive | Nrf2 ARE inh inactive
COc1ccc(CCNC(=O)c2ccc(Cl)c(S(=O)(=O)N3CCCCCC3)c2)cc1	TGFb SMAD3 inh inconclusive, Nrf2 inh 8.2µM | FLuc counter 3 inactive | A549 tox-2 inactive | Nrf2 ARE inh 8.2µM
C[C@H](CO)N1C[C@H](C)[C@@H](CN(C)CC2CC2)OCc2cnnn2CCCC1=O	none (no result: A549 tox-1, Nrf2 inh)
COc1ccc(CNC(=O)c2ccc(Cl)c(S(=O)(=O)N3CCOCC3)c2)cc1OC	A549 tox-1 inconclusive, Nrf2 inh 1.3µM | FLuc counter 3 inactive | A549 tox-2 inactive
CC1CC2C(C(O)CC3(C)C2CCC3(O)C(=O)CO)C2(C)C=CC(=O)C=C12 (centres undefined)	Nrf2 inh 0.046µM | FLuc counter 3 inactive | A549 tox-2 inactive | Nrf2 ARE inh 0.041µM
CCOc1ccc(S(=O)(=O)N(C(C)=O)c2ccc3oc(C)c(C(=O)OC)c3c2)cc1	TGFb SMAD3 inh inconclusive, Nrf2 inh 2.1µM | FLuc counter 3 inactive | A549 tox-2 inactive | Nrf2 ARE inh 23µM
Cc1[nH]n(-c2ccccc2)c(=O)c1N=Nc1ccc(F)cc1	Nrf2 inh inconclusive
COc1ccc(C2=Nn3c(nnc3-c3ccc(OC)cc3)SC2)cc1	TGFb SMAD3 inh inconclusive, A549 tox-1 inconclusive, Nrf2 inh inconclusive
Clc1ccc(OCCN2CCN(c3ncnc4sccc34)CC2)cc1	Nrf2 inh 0.26µM | FLuc counter 3 inactive | A549 tox-2 inactive | Nrf2 ARE inh 0.46µM
Cn1c(=O)c2c(nc(NCc3ccco3)n2C/C=C/c2ccccc2)n(C)c1=O	TGFb SMAD3 inh 4µM, A549 tox-1 inconclusive, Nrf2 inh 4.1µM | FLuc counter 3 inactive | A549 tox-2 inactive | Nrf2 ARE inh 7.3µM
Cn1c(=O)c2c(nc(SCC(=O)Nc3ccccc3)n2Cc2ccccc2F)n(C)c1=O	none
Cc1cc(-c2csc(NC(=O)c3ccc(S(=O)(=O)N(C)C)cc3)n2)c(C)n1-c1ccccc1	TGFb SMAD3 inh inconclusive, Nrf2 inh inconclusive

Assay outcomes deposited in PubChem by National Center for Advancing Translational Sciences (NCATS).
